Data as given in PubChem BioAssay AID504834 (National Center for Advancing Translational Sciences (NCATS), 2011).
Among all 320,000 compounds or so, about 22,000 (6.9%) were called active. Not shown: some 27% with an inconclusive outcome. Calls follow the shape of the dose curve; as a rule, active = well fitted inhibition curve with a large enough effect; inconclusive = small, poorly fitted or top-dose-only effect, or another doubt; inactive = no such curve, though single readings can be large or run the other way. Only a selection was taken, and actives are over-represented in it overall.
% is scaled to controls: 0 for no effect and ±100 for the full control effect; potency is read from the fitted curve at half-maximal effect.

Assay: Primary qHTS for delayed death inhibitors of the malarial parasite plastid, 96 hour incubation
Conditions: P. falciparum luciferase reporter growth; series mostly up to 28.7 µM; activity change, negative = inhibition: at the top concentration
Procedure, shortened: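 P. falciparum expressing integrated firefly luciferase, in erythrocytes at 2% hematocrit, 0.05% parasitemia, incubated with compounds 96 h at 37 C, 5% CO2. Growth inhibition read as loss of luminescence; two-generation exposure targets delayed-death apicoplast inhibitors.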
With `CCN(CC(=O)NCC(=O)Nc1cccc(C)c1C)Cc1ccccc1` the “activity change, negative = inhibition” value was -12.1% (inactive). For `O=C(CSc1nc2ccccc2c(=O)n1CCCO)NC1CC1`, the “activity change, negative = inhibition” value was 12.2% (inactive). For `Clc1c(OCCCn2ccnc2)ccc2ccccc12`, the “activity change, negative = inhibition” value was 203% (inactive). With `CC(=O)c1c(C)oc2ccc(NS(=O)(=O)c3ccccc3)cc12` the “activity change, negative = inhibition” value was 27% (inactive). For `COc1ccc2nc(N3CCN(C(=O)c4ccc([N+](=O)[O-])o4)CC3)sc2c1`, the Potency was 0.738 µM (active). With `COc1ccc(NC(=O)COc2ccc(C(=O)c3ccc(F)cc3)cc2)cc1S(N)(=O)=O` the “activity change, negative = inhibition” value was -26.2% (inactive). With `O=C(CCCC(=O)N1CCN(c2cccc(Cl)c2)CC1)c1ccccc1` the “activity change, negative = inhibition” value was 4.4% (inactive). With `CCOc1cc(/C=C(/C#N)c2ccc(Cl)cc2)cc(Cl)c1OCC(=O)O` the Potency was 13.1 µM (active). With `CC(NC(=O)c1ccco1)c1ccc2c(c1)OCO2` (stereo not given) the “activity change, negative = inhibition” value was -13.1% (inactive). In the case of `CC(C)Cc1nnc(NC(=O)CCc2ccccc2)s1`, the “activity change, negative = inhibition” value is reported as -25% (inactive). For `CC1(C)CC2CC(C)(CN2c2ncnc3ccc(Br)cc23)C1` (stereo not given), the Potency was 16.5 µM (active). With `O=C(/C=C/c1cccc(C(F)(F)F)c1)N1CCN(c2ccccn2)CC1` the “activity change, negative = inhibition” value was 12.2% (inactive). For `O=C(COC(=O)CNC(=O)C1CCCCC1)NCc1ccccc1`, the “activity change, negative = inhibition” value was 24.4% (inactive). For `O=C(Nc1ccccc1)c1ccc2c(c1)OCCCO2`, the “activity change, negative = inhibition” value was 1.97% (inactive). In the case of `CCC(=O)c1ccc(OCC(=O)OCC(=O)N2CCc3ccccc3C2)cc1`, the “activity change, negative = inhibition” value is reported as -1.61% (inactive). For `O=C(c1ccccc1F)N1CCN(S(=O)(=O)c2ccc(Br)cc2)CC1`, the “activity change, negative = inhibition” value was -20% (inactive). For `CCN(CC)CCCNC(=O)c1c(O)c2cc(F)cc3c2n(c1=O)C(C)CC3` (stereo not given), the “activity change, negative = inhibition” value was 63.5% (inactive). In the case of `CC1=CCC2C(=O)N(c3cccc(C(=O)NC(C)c4ccccc4)c3)C(=O)C2C1` (stereo not given), the “activity change, negative = inhibition” value is reported as -2.07% (inactive). For `CCn1c(SCC(=O)NC2CC2)nnc1-c1ccccn1`, the “activity change, negative = inhibition” value was 1.07% (inactive). With `Cc1ccc(S(=O)(=O)Nc2nc(N)n(-c3ccccc3)n2)cc1` the “activity change, negative = inhibition” value was -1.37% (inactive). In the case of `CC(C)(O)C#Cc1ccc(CN2CCC(CO)(CCc3ccccc3)CC2)cc1`, the “activity change, negative = inhibition” value is reported as 35.2% (inactive). In the case of `Cc1cc(C)cc(Oc2c(C(F)(F)F)oc3cc(OCC(=O)O)ccc3c2=O)c1`, the “activity change, negative = inhibition” value is reported as 38.5% (inactive). For `CCN(CC(=O)Nc1c(F)cccc1F)C(=O)c1ccc(S(=O)(=O)N2CCCCC2)cc1`, the “activity change, negative = inhibition” value was -2.32% (inactive). For `Cc1cccc(NC(=O)/C=C/c2ccc3c(c2)OCO3)n1`, the Potency was 9.28 µM (active). For `CCCn1cc(S(=O)(=O)c2ccc(C)cc2)c(=O)c2cc(OCC)ccc21`, the “activity change, negative = inhibition” value was 32.7% (inactive). In the case of `Fc1cc(F)c2nc(N3CCOCC3)sc2c1`, the Potency is reported as 3.7 µM (active). For `CC(C)(CNC(=O)c1ccc(Cl)c(S(=O)(=O)N2CCc3ccccc3C2)c1)N1CCOCC1`, the Potency was 7.38 µM (active). With `NC(=O)CSc1nnc(NC(=O)c2ccc(Br)o2)s1` the “activity change, negative = inhibition” value was 24.6% (inactive). In the case of `O=C(Nc1ccc(F)cc1)C1CCCN(S(=O)(=O)c2ccc(-n3cnnn3)cc2)C1` (stereo not given), the “activity change, negative = inhibition” value is reported as 54% (inactive). With `C[N+](C)(C)CCNC(=O)c1c(O)c2c([nH]c1=O)CCCC2` the “activity change, negative = inhibition” value was 0% (inactive).
